Data taken from ChEMBL document CHEMBL1157539, “Thousands of chemical starting points for antimalarial lead identification” (Nature, 2010).
“And” between values parts separate entries of the source, which are not always exact repeats. Identical values can stand only once.

What follows are compounds tested on Plasmodium falciparum (assay: GSK_TCMDC: Inhibition of Plasmodium falciparum 3D7 in whole red blood cells, using parasite LDH activity as an index of growth. Test compounds present at 2uM).
Type: functional

Structure (SMILES) | Inhibition
COc1ccccc1CC(C)NCC(O)c1cccc(Cl)c1 (stereo not drawn) | 97%
COc1cccc(CCNC(C)Cc2ccc(OCCCCOc3ccccc3)cc2)c1 (stereo not drawn) | 97%
C[C@H](Cc1ccc(OCCCCCCOc2ccccc2)cc1)NC[C@@H](O)c1cc(Br)no1.Cl | 94%
COc1ccc(OC)c(C(O)C(C)NCc2cc(Cl)ccc2O)c1.Cl (stereo not drawn) | 97%
COCCNCc1cccc(-c2cccc(CN(C(=O)Nc3ccccc3)C3CCN(Cc4ccccc4)CC3)c2)c1.O=C(O)C(F)(F)F | 100%
CC(C)CNCc1cccc(-c2ccccc2CN(C(=O)Nc2ccccc2)C2CCN(Cc3ccccc3)CC2)c1.O=C(O)C(F)(F)F | 100%
Cc1nc(-c2ccc(-c3ccc(C(=O)Nc4ccc5c(c4)C4(CCNCC4)CO5)cc3)c(C)c2)no1.Cl | 90%
Cc1ccc(CC(C)NCC(O)c2cccc(Br)c2)cc1 (stereo not drawn) | 99%
CN1CC[C@H](N(Cc2ccccc2F)c2ccc(C#N)c(Cl)c2)C1 | 88%
COc1cccc(/C=C/C(=O)NC2CCC(CN3CCC(c4c[nH]c5ccccc45)CC3)CC2)c1 (stereo not drawn) | 100% and 94%
CC[C@H]1CN2CC[C@H]1C[C@H]2[C@@H](O)c1cc(OCCCN(C)C)nc2ccc(OC)cc12 | 99%
CC(=O)Nc1ccc2[nH]cc(C3CCN(CC4CCC(NC(=O)/C=C/c5ccc(Cl)c(Cl)c5)CC4)CC3)c2c1 (stereo not drawn) | 100% and 90%
O=C(/C=C/c1cc(F)c(F)cc1F)N1CCC(CN2CCC(c3c[nH]c4ccccc34)CC2)CC1 | 93%
